Results reported in PubChem BioAssay (NCI).
About 83,000 compounds went through this panel and 20% of them were active in at least one assay; those are over-represented in the sample as a whole.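 A percent growth of 40 corresponds to 60% growth inhibition; 0 means no net growth; -100 means all cells died. Active threshold: below 10.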 The source made the active and inactive calls.

How the values were obtained:
Test in all cases: NCI-60 one-dose screen, 48 h (100 = growth as untreated, 0 = no growth, -100 = all killed)
Conditions in all cases: 10 µM unless noted
[1] = test system: NCI-H23 lung
[2] = test system: NCI-H226 lung
[3] = test system: NCI-H322M lung
[4] = test system: HOP-62 NSCLC
[5] = test system: NCI-H460 lung
[6] = test system: HOP-92 NSCLC
[7] = test system: NCI-H522 lung
[8] = test system: A549/ATCC NSCLC
[9] = test system: 786-0 renal
[10] = test system: COLO 205 colon
[11] = test system: DU-145 prostate
[12] = test system: K-562 leukemia
[13] = test system: MALME-3M melanoma
[14] = test system: MDA-MB-231 breast
[15] = test system: RXF 393 renal
[16] = test system: SF-268 CNS
[17] = test system: SF-295 CNS
[18] = test system: SF-539 CNS
[19] = test system: UACC-257 melanoma
[20] = test system: M14 melanoma

Measured: growth

O=C(C1=Cc2cc3ccccc3n2Cc2cnnn21)c1ccccc1
inactive: [1] 73.6% | [2] 78.1% | [3] 80.6% | [4] 39.2% | [5] 30.9% | [6] 55.1% | [8] 58.5% | [9] 69.1% | [10] 58.8% | [11] 85.6% | [12] 21.4% | [13] 76.9% | [14] 54.3% | [15] 54.6% | [16] 58.8% | [17] 56.3% | [18] 57.8% | [19] 74.6% | [20] 22.2%
active: [7] 9.68%

Nc1ncnc2c1c(-c1ccc(Oc3ccccc3)cc1)nn2C[C@@H]1SSC[C@@H]1O
active: [5] -30.5% | [6] -4.45% | [7] -22.1% | [12] 2.87% | [13] -7.41% | [20] -85.1%
inactive: [1] 28.8% | [2] 46.7% | [3] 61.8% | [4] 48.8% | [8] 22.1% | [9] 57.5% | [10] 33.8% | [11] 34% | [14] 52% | [15] 37.7% | [16] 29.7% | [17] 38.3% | [18] 40.9% | [19] 14.6%

COc1cc2c(cc1OCCCN1CCN(CCCn3c4ccccc4c4ccccc43)CC1)N=C[C@@H]1CCCN1C2=O
active: [1] -30.6% | [2] -80.4% | [3] -65.5% | [4] -66% | [5] -96.9% | [6] -80.5% | [7] -26.6% | [8] -37.5% | [9] -70.3% | [10] -98.8% | [11] -85.9% | [12] -50.1% | [13] -82.5% | [14] -69.3% | [15] -78.3% | [16] -87.8% | [17] -92.3% | [18] -91.3% | [19] -70.3%

COc1cc(C(=O)/C=C/c2ccc3nc(-c4cc(F)cc(F)c4)sc3c2)cc(OC)c1OC
inactive: [1] 99.3% | [2] 120% | [3] 93% | [4] 92.3% | [5] 110% | [6] 83.4% | [7] 97.4% | [8] 94.2% | [9] 93.4% | [10] 115% | [11] 112% | [12] 100% | [13] 86.6% | [14] 84.2% | [15] 110% | [16] 97.3% | [17] 94.2% | [18] 92.4% | [19] 103% | [20] 97.1%

CCOC(=O)c1cn2c3c(cc(C)cc3c1=O)C(=O)/C(=C/c1ccccc1)C2
inactive: [1] 108% | [2] 94% | [3] 96.9% | [4] 79.2% | [5] 104% | [6] 57.1% | [7] 75.8% | [8] 89.1% | [9] 82.7% | [10] 93.4% | [11] 106% | [12] 79.7% | [13] 112% | [14] 87.2% | [15] 74.6% | [16] 95.7% | [17] 92.6% | [18] 87.8% | [19] 78.4% | [20] 101%

CCN1C(=O)N(CC)C2C1NN=c1s/c(=C\c3cccnc3)c(=O)n12 (stereo not given)
inactive: [1] 44.5% | [2] 49.7% | [3] 47.3% | [4] 53.4% | [6] 101% | [8] 27% | [9] 41.7% | [10] 12.3% | [11] 17% | [13] 61.8% | [14] 46.5% | [16] 49.4% | [17] 11.9% | [19] 68%
active: [5] 7.97% | [7] 8.92% | [12] 9.64% | [15] 0.531% | [18] -13.3% | [20] 0.469%

Cc1ccc(S(=O)(=O)NCCNc2nccc(-c3c(-c4cccc(N)c4)nc4sccn34)n2)cc1
inactive: [1] 91.7% | [2] 79.6% | [3] 108% | [4] 105% | [5] 94.7% | [6] 94% | [7] 83.5% | [8] 87.4% | [9] 96.3% | [10] 105% | [11] 96.9% | [12] 67.1% | [13] 106% | [14] 85.9% | [15] 102% | [16] 86.7% | [17] 95.6% | [18] 101% | [19] 91.1% | [20] 107%

COc1ccc(C(=O)N2NC(=O)/C(=C/c3ccccc3F)N=C2c2ccccc2)cc1
inactive: [1] 93.5% | [2] 104% | [3] 110% | [4] 108% | [5] 106% | [6] 96.8% | [7] 102% | [8] 96.2% | [9] 102% | [10] 122% | [11] 115% | [12] 104% | [13] 109% | [14] 106% | [15] 106% | [16] 105% | [17] 101% | [18] 131% | [19] 99.7% | [20] 111%

O=C(/C=C\c1cccc([N+](=O)[O-])c1)/C=C/c1cccc([N+](=O)[O-])c1
inactive: [1] 92.3% | [2] 105% | [3] 98.2% | [4] 97.2% | [5] 93.5% | [6] 84.3% | [7] 88.2% | [8] 97.1% | [9] 86.3% | [10] 103% | [11] 93.1% | [12] 70.5% | [13] 110% | [14] 90.1% | [15] 79.6% | [16] 78.5% | [17] 100% | [18] 101% | [19] 90.2%

NC1=NN(O)C2=CC([N+](=O)[O-])C=CC2=N1 (stereo not given)
inactive: [1] 97% | [2] 110% | [3] 113% | [4] 98.9% | [5] 110% | [6] 94.1% | [7] 94.2% | [8] 110% | [9] 103% | [10] 111% | [11] 114% | [12] 103% | [13] 137% | [14] 118% | [15] 115% | [16] 101% | [17] 117% | [18] 98.5% | [19] 94.8% | [20] 113%

COc1ccc(-c2cc3c(OC)c(OC)c(OC)cc3oc2=O)cc1
inactive: [1] 59.1% | [2] 83.1% | [3] 77% | [4] 50.4% | [5] 13.8% | [6] 30.6% | [8] 47.7% | [9] 57.2% | [10] 31.5% | [11] 73.3% | [12] 26.1% | [13] 46.9% | [14] 57.8% | [15] 81.4% | [16] 66.8% | [17] 54.3% | [18] 59.9% | [19] 82.4% | [20] 28.9%
active: [7] -11.7%

O=C(Nc1ccc(Cl)c(Cl)c1)NS(=O)(=O)c1cnccc1Oc1ccc(F)cc1
inactive: [1] 39.3% | [2] 74.9% | [3] 89.2% | [4] 80.6% | [5] 44.6% | [6] 52.7% | [7] 20.2% | [8] 28% | [9] 83.9% | [10] 90.4% | [11] 78.5% | [12] 19.6% | [13] 41.2% | [14] 93.9% | [15] 38% | [16] 80.7% | [17] 13.7% | [18] 90.1%
active: [19] -7.26%

COc1cc2c(cc1OCCCCCn1c3ccccc3c3ccccc31)N=C[C@@H]1CCCN1C2=O
active: [1] -25.5% | [2] -91.8% | [4] -38.5% | [5] -84.3% | [6] -65.5% | [7] -22.3% | [8] -66.9% | [9] -92.9% | [10] -85.9% | [11] -53.3% | [12] -21.1% | [13] -64.7% | [14] -87.1% | [15] -80.7% | [16] -59.9% | [18] -85.8% | [19] -55.4%
inactive: [3] 16.2% | [17] 11.7%

CCCCCCCCCCCCCCCCCCNC(=O)[C@H]1CSC(c2cccs2)N1 (stereo not given in full)
inactive: [1] 18.9% | [6] 46.3% | [7] 38.6% | [10] 80.6% | [11] 53.3% | [17] 66.5%
active: [2] -77.5% | [3] 0.224% | [4] -90.3% | [5] -78.4% | [8] 8.15% | [9] 3.69% | [12] -27.7% | [13] -78.4% | [14] -93.5% | [15] -90.9% | [16] -65.7% | [18] -49.6% | [19] -17.7% | [20] -84.8%

COc1ccc(/C=C(\C#N)c2cc(OC)c3c(c2)OCO3)cc1
inactive: [1] 37.5% | [2] 26.7% | [3] 44% | [4] 35.8% | [6] 43.6% | [8] 15.4% | [9] 20% | [13] 54.2% | [14] 10.4% | [15] 21.4% | [16] 26.9% | [19] 84% | [20] 12.1%
active: [5] 5.33% | [7] -8.84% | [10] -41% | [11] -12.7% | [12] 9.08% | [17] 4.91% | [18] 4.3%

CCCN=C1NC(=O)/C(=C/c2nc(-c3ccc(OC)cc3)n3ccccc23)S1
inactive: [1] 77.9% | [2] 84.6% | [3] 82.5% | [4] 98.8% | [5] 37.4% | [6] 106% | [7] 88.1% | [8] 73.3% | [9] 58.5% | [10] 109% | [11] 38.9% | [12] 91.6% | [13] 95.3% | [14] 55.9% | [15] 54.6% | [16] 76.2% | [17] 124% | [18] 95.4% | [19] 110%
